Source: PubChem BioAssay (ICCB-Longwood Screening Facility, Harvard Medical School)
Choline anaer gr – choline-fed anaerobic bacterial growth inhibition; Gram-negative bacterium anaerobic choline minimal medium, absorbance growth; stronger effect = lower value; calls only; 55,000 tested, 0.2% active; call rule not given here
Active calls of the source: *; i = inactive; + = active, no number; ! = repeats disagree. This is one part of a sample in which hits are shown more often than they occur.

SMILES | Choline anaer gr
Cc1cc(N2CCC(C)CC2)nc2ccc(NC(=O)CCC(=O)NCCC(C)C)cc12 | i
CCn1c(CN(c2ccc(F)cc2)S(C)(=O)=O)nnc1SCC(=O)c1ccc(Cl)cc1 | i
COc1cccc(-c2csc(-c3nnn(-c4ccccc4)c3N)n2)c1 | i
CCCCNC(=O)c1ccc(Nc2cc(-c3cccc(C)c3)ncn2)cc1 | i
CCn1c(N2CCN(C(=O)Cc3ccccc3C)CC2)nc2ccccc21 | i
CCn1nccc1C1CCCN1C(=O)c1c(Cl)cnn1C (centres undefined) | i
COc1ccc(-c2nn3c(Nc4ccc(F)cc4)cc(C)nc3c2C)cc1OC | i
Cc1nc(OCC(=O)NC2CC2)c2c(C)c(C)oc2n1 | i
Cc1noc(C)c1C(=O)N1CCCC1c1c(C)noc1C (centres undefined) | i
COC1C=CO[C@@]2(C)Oc3c(C)c(O)c4c(O)c(c5c(nc6cc(C)ccn65)c4c3C2=O)NC(=O)C(C)=CC=CC(C)C(O)C(C)C(O)C(C)C(OC(C)=O)C1C (some centres undefined) | i
CC(C)CCNC(=O)CSc1nc(-c2ccccc2)no1 | i
CCCn1c(C)ccc(-c2noc(CCCC(N)=O)n2)c1=O | i
COc1ccc2c(c1)cc(C(=O)NCCOc1ccccc1)n2C | i
CN(C)CC/C=C1\c2ccccc2Sc2ccc(Cl)cc21 | i
Cc1[nH]c(C)c(S(=O)(=O)N2CCC(C(=O)N3CCc4ccccc43)CC2)c1C(=O)N1CCCC1 | +
CC1=NS(=O)(=O)c2cc(S(=O)(=O)CC(=O)Nc3cc(Cl)ccc3C)ccc2N1 | i
CCCCC/C=C\C/C=C\C/C=C\C/C=C\CCCC(=O)O | i
CCC(Sc1nc2ncccc2[nH]1)C(=O)Nc1ccc(Br)cc1 (centres undefined) | i
CCn1c(CN(c2ccc(F)cc2)S(C)(=O)=O)nnc1SCC(=O)Nc1ccc(F)cc1F | +
Cc1ccc(-c2noc3ncnc(NCCN(C)C4CCCCC4)c23)cc1 | i
O=C(NC1CCCCC1)C1(c2ccc(NS(=O)(=O)c3ccc4c(c3)CCCC4)cc2)CC1 | i
Cc1onc(-c2c(F)cccc2Cl)c1C(=O)N[C@@H]1C(=O)N2C(C(=O)O)C(C)(C)S[C@H]12 (some centres undefined) | i
CCc1ccc(NCc2cc3ccc(OC)cc3n(CC(=O)Nc3ccc4c(c3)OCO4)c2=O)cc1 | +
CCc1csc2nc(C)cc(=O)n12 | i
CCCCC[C@H](O)/C=C/[C@H]1[C@H](O)CC(=O)[C@@H]1CCCCCCC(=O)O | i
SMILES | Choline anaer gr
CCCCC/C=C\C/C=C\C/C=C\CCCCC(=O)O | +
CC1(C)S[C@@H]2[C@H](NC(=O)Cc3ccccc3)C(=O)N2[C@H]1C(=O)O | i
O=C(Nc1ccc(Cl)cc1)c1n[nH]nc1Nc1ccccc1 | i
CCOc1ccc(-n2nnnc2CNC(=O)Nc2ccccc2)cc1 | i
Cc1c(Cl)cccc1NC(=O)Nc1ccccc1SCc1cc(=O)n2c(ncn2CC(C)C)n1 | i
COc1ccc(C(=O)NC(=NCc2ccncc2)Nc2ccccc2)cc1OC | i
CC(C)c1nnc(-c2ccc(S(=O)(=O)N3CCCC3)o2)o1 | i
Cc1oc2ncnc(N3CCCCC3)c2c1C(=O)Nc1cccc(Cl)c1 | i
COc1ccc(CNC(=O)c2scc(-c3ccccc3)c2S(=O)(=O)N(C)c2ccc(C)cc2)cc1 | i
CC(C)CC(=O)Nc1ccc(S(=O)(=O)NCCn2c(C(F)(F)F)nc3ccccc32)cc1 | i
CC(C)N1CCc2c(sc(NC(=O)C3CC3)c2-c2nc3ccccc3s2)C1 | +
CCN1CCN(c2ccc(N3CCCC(C(=O)N4CCN(c5ccccc5)CC4)C3)nn2)CC1 (centres undefined) | i
COc1ccc(OC)c(C(=O)c2c(N)c(-c3nc(-c4ccc5c(c4)OCO5)cs3)c3ccccn23)c1 | i
Clc1cccc(-c2noc3ncnc(NCc4ccc5c(c4)OCO5)c23)c1 | i
O=C(Nc1ccc2c(c1)OCO2)Nc1cc(NC(=O)c2ccccc2)ccc1N1CCCC1 | i
O=C(NCCc1c[nH]c2ccc(Cl)cc12)c1ccc(-n2nnc3cccnc32)cc1 | i
CN(CCNc1ncnc2onc(-c3cccc(Cl)c3)c12)C1CCCCC1 | +
Cc1ccc(Cn2nc3c(S(=O)(=O)N4CCc5ccccc5C4)cccn3c2=O)cc1 | i
CO/N=C(\C(=O)N[C@@H]1C(=O)N2C(C(=O)[O-])=C(C[N+]3(C)CCCC3)CS[C@H]12)c1csc(N)n1 | +
COC(=O)c1cnn(-c2ccc(C(=O)Nc3ccc4c(c3)CN(Cc3ccccc3)C4)cc2)c1N | i
O=C(Nc1cnn(-c2ncc(N3CCSCC3)cn2)c1)C1CCOC1 (centres undefined) | i
Cc1ccc(C)c(-c2csc(Cc3nc(-c4ccc(F)cc4)no3)n2)c1 | i
COc1cccc(NC(=O)N2CCN(Cc3nc(-c4ccccc4)oc3C)CC2)c1 | i
CN(C)C(=O)c1cc2c(s1)CCC(C(=O)NCCN1CCOCC1)C2 (centres undefined) | i
Cc1[nH]c(C)c(S(=O)(=O)N2CCC(C(=O)Nc3ccc(F)cc3)CC2)c1C(=O)N1CCCC1 | +
SMILES | Choline anaer gr
OCC1O[C@H](O)C(Cl)C(O)C1O (some centres undefined) | i
Cn1c(-c2nnc(SCC(=O)Nc3ccc4c(c3)OCO4)o2)cc2ccccc21 | i
CC(C)Cc1cc(-c2nnc3sc(-c4cccc(N(C)C)c4)nn23)n[nH]1 | i
COC1C=CO[C@@]2(C)Oc3c(C)c(O)c4c(O)c(c5c(c4c3C2=O)NC2(CCN(CC(C)C)CC2)N=5)=NC(=O)C(C)=CC=CC(C)C(O)C(C)C(O)C(C)C(OC(C)=O)C1C (some centres undefined) | i
O=S(=O)(NCc1cccs1)c1cc(-c2noc(C3CCC3)n2)cs1 | i
CCc1cc(Cl)c(OC)c(C(=O)NC[C@@H]2CCCN2CC)c1O | +!
O=C(Nc1ccc(Cl)cc1)N1CC=C(c2c[nH]c3ccccc23)CC1 | i
CCN(C(=O)c1c(C)oc2ncnc(N3CCCCC3)c12)c1cc(C)ccc1C | +
CCCCC[C@H](O)CC[C@H]1[C@H](O)CC(=O)[C@@H]1CCCCCCC(=O)O | +!
O=[N+]([O-])c1ccc2c(c1)S(=O)(=O)C=C2 | +!
CCn1c(=O)oc2cc(NS(=O)(=O)c3c(C)noc3C)ccc21 | i
CC(C)(C)c1csc(-c2csc(S(=O)(=O)Nc3ccc(Cl)cc3F)c2)n1 | +
Cc1[nH]c(C)c(S(=O)(=O)N2CCC(C(=O)Nc3ccc(Cl)cc3)CC2)c1C(=O)N1CCCC1 | i
CCn1c(CN(c2ccc(F)cc2)S(C)(=O)=O)nnc1SCC(=O)c1ccccc1 | i
COCCCNS(=O)(=O)c1ccc2c(c1)CCN2C(=O)CCC(=O)O | i
CN(C)c1cccc(-c2nn3c(CSc4ccccc4)nnc3s2)c1 | i
Cc1nc2scc(C)n2c(=O)c1NC(=O)Cc1ccc(Cl)cc1 | +
